# Several values for one entry are separate records, joined by “and”; a condition that tells them apart may be missing. Equal entries are not always repeated. Values without a mark were called inactive. A call without a number means that no potency is given here. Activity calls are given as the source filed them. Unless noted, the call rests on the fitted dose curve; in most records, active means well fitted curve in the direction sought with a large enough effect in the repeat runs; inconclusive means weak or mixed curves; inactive means no such curve, though single readings can be large; an effect the other way counts as inactive or inconclusive.
# Experiments:
# [1] = qHTS assay for small molecule agonists of the p53 signaling pathway - cell viability (AID 651633; calls by dose curve;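 further: p53RE-bla HCT reporter cells with a stable beta-lactamase p53 reporter; series mostly up to about 83 µM; nearly all actives have a fitted effect of over 30% in size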)
# In short: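 Viability counter-read: CellTiter-Glo luminescence (30 min, room temperature) in the same p53RE-bla plates. These plates had been exposed to compounds for 16 h at 37 C.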
# [2] = qHTS assay for small molecules that induce genotoxicity in human embryonic kidney cells expressing luciferase-tagged ATAD5 - cell viability (AID 651634; calls by dose curve; further: nearly all actives have a fitted effect of over 25% in size; further: potency means the concentration at half of the fitted maximal effect)
# In short: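 HEK293T ATAD5-luc cells, 2,000/well; compound 15.5 hr, 37C/5% CO2; CellTiter-Fluor 30 min, 37C; fluorescence read.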
# [3] = qHTS assay for small molecule disruptors of the mitochondrial membrane potential - cell viability (AID 720634; calls by dose curve;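 further: human HepG2 liver cancer cells; series mostly up to about 83 µM; nearly all actives have a fitted effect of over 20% in size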)
# In short: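 Luminescence from CellTiter-Glo (ATP content) gave viability in HepG2 cells, read in the same wells as the MMP dye assay after 1 hr compound exposure at 37 C.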
# [4] = qHTS assay to test for compound auto fluorescence at 590 nm (red) in HepG2 cells (AID 720674)
# In short: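 We screened compounds on adherent HepG2 cells, incubating them for an hour at 37 C in 5% CO2 before reading emission at 590 nm under 540 nm excitation; values reflect equivalence to Rose Bengal sodium fluorescence.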
# [5] = qHTS assay to test for compound auto fluorescence at 535 nm (green) in HepG2 cells (AID 720675)
# [6] = qHTS assay to test for compound auto fluorescence at 460 nm (blue) in HEK293 cells (AID 720678)
# In short: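 HEK293, 2,000 cells/well, 10% dialyzed FBS; attach 4-5 hr 37C; pin compound or DMSO; o/n 37C/5% CO2; fluorescence 405/460 nm; triamterene-equivalent units.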
# [7] = qHTS assay to test for compound auto fluorescence at 460 nm (blue) in HEK293 cell free culture (AID 720681)
# In short: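 Blue fluorescence (Ex 405/Em 460 nm, triamterene-equivalent) was read immediately after pin transfer of compound or DMSO into medium (DMEM, 10% FBS) without cells.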
# [8] = qHTS assay to test for compound auto fluorescence at 535 nm (green) in HEK293 cell free culture (AID 720682)
# In short: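 Green-channel intensity (Ex/Em 485/535 nm) was recorded from compound-treated wells containing only DMEM with 10% FBS. Fluorescein provided the equivalency standard.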
# [9] = qHTS assay to test for compound auto fluorescence at 590 nm (red) in HEK293 cell free culture (AID 720683)
# In short: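 Red-channel autofluorescence of compounds in culture medium (DMEM, 10% FBS), no cells, measured at 540/590 nm. Rose Bengal sodium is the reference fluorophore for equivalence.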
# [10] = qHTS assay to test for compound auto fluorescence at 590 nm (red) in HepG2 cell free culture (AID 720684)
# In short: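 No cells present: MEM + 10% FBS only. Compound pinned in, red label read (540/590 nm). Activity = fluorescence equivalent to Rose Bengal sodium.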
# [11] = qHTS assay to test for compound auto fluorescence at 460 nm (blue) in HepG2 cell free culture (AID 720685)
# In short: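 Cell-free plates of MEM plus 10% FBS received 23 nL compound or DMSO vehicle; blue-channel (405/460 nm) intensity scored against triamterene as reference fluorophore.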
# [12] = qHTS assay to test for compound auto fluorescence at 535 nm (green) in HepG2 cell free culture (AID 720686)
# [13] = qHTS assay to test for compound auto fluorescence at 460 nm (blue) in HepG2 cells (AID 720687)
# In short: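 Blue-channel autofluorescence (Ex/Em 405/460 nm, triamterene-equivalent) was measured after 1 hr compound exposure at 37 C, 5% CO2. Cells were HepG2, plated overnight at 37 C in MEM plus 10% FBS.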
# [14] = biological target: Glucocorticoid receptor (Homo sapiens) (UniProt P04150); assay: qHTS assay to identify small molecule agonists of the glucocorticoid receptor (GR) signaling pathway (AID 720691; active means well fitted activation curve with a large enough effect in the signal ratio in the repeat runs, not every such curve was filed as active; inconclusive means weak or mixed curves, or effect the other way; inactive means no such curve, though single readings can be large or run the other way; the % refers to the signal ratio; further: potency means the concentration at half of the fitted maximal effect)
# In short: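 HeLa GR-bla reporter line; cells pre-incubated 4 h, compound in DMSO 18 h at 37 C; LiveBLAzer B/G FRET substrate 2 h RT; fluorescence intensity read-out.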
# [15] = biological target: Glucocorticoid receptor (Homo sapiens) (UniProt P04150); assay: qHTS assay to identify small molecule antagonists of the glucocorticoid receptor (GR) signaling pathway (AID 720692; active means well fitted inhibition curve with a large enough effect in the signal ratio in the repeat runs, not every such curve was filed as active; inconclusive means weak or mixed curves, or effect the other way; inactive means no such curve, though single readings can be large or run the other way; the % refers to the signal ratio)
# In short: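 Read-out: beta-lactamase FRET substrate fluorescence, 2 h at room temperature, in HeLa cells stably carrying a GRE-driven bla reporter. Compounds were co-incubated with 5 nM dexamethasone agonist (final) for 18 h at 37 C.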
# [16] = qHTS assay to test for compound auto fluorescence at 590 nm (red) in HEK293 cells (AID 720679)
# In short: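 Intensity at 540nm excitation and 590nm emission is reported as Rose Bengal sodium-equivalent autofluorescence. Measurements followed overnight exposure (37C, 5% CO2) of HEK293 cells, 2,000 per well, to 23 nL compound.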
# [17] = qHTS assay for small molecule disruptors of the mitochondrial membrane potential (AID 720635); further: potency means the concentration at half of the fitted maximal effect
# In short: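 Mitochondrial membrane potential tracked with Mito-MPS dye, red aggregates (ex 540/em 590 nm) against green monomers (ex 490/em 535 nm). Compound treatment 1 hr at 37C, dye 30 min in HepG2.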
# [18] = qHTS assay to test for compound auto fluorescence at 535 nm (green) in HEK293 cells (AID 720680)
# Chain of Glucocorticoid receptor (Homo sapiens) (P04150 whole entry, looked up): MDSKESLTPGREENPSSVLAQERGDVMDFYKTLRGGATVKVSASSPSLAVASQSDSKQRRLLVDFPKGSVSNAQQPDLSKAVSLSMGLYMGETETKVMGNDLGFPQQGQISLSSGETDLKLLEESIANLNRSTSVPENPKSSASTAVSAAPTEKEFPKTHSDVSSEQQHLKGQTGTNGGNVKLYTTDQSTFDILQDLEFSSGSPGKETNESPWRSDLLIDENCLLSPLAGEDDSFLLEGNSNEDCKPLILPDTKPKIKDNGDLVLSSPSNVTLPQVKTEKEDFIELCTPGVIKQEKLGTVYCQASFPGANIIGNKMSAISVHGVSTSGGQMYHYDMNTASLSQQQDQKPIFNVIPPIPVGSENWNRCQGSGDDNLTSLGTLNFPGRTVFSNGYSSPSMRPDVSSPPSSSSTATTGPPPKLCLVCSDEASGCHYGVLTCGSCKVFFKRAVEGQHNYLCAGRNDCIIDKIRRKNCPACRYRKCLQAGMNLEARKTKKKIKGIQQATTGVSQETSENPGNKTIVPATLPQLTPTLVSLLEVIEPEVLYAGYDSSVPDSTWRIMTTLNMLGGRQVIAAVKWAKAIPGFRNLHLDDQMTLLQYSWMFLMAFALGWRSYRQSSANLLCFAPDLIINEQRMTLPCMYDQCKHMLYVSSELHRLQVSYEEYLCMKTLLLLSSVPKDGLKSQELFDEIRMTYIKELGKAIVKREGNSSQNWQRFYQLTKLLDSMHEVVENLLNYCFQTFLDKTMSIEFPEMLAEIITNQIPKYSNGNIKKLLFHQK
compound,measurement,setting,value
COc1ccc2cc1Oc1ccc(cc1)C[C@H]1c3c(cc4c(c3Oc3cc5c(cc3OC)CCN(C)[C@@H]5C2)OCO4)CCN1C,Potency,[1],inactive
same,Potency,[2],29.8 µM (active)
same,Potency,[3],inactive
same,Potency,[4],inactive
same,Potency,[5],inactive
same,Potency,[6],inactive
same,Potency,[7],inactive
same,Potency,[8],inactive
same,Potency,[9],inactive
same,Potency,[10],inactive
same,Potency,[11],inactive
same,Potency,[12],inactive
same,Potency,[13],inactive
same,Potency,[14],inactive
same,Potency,[15],inactive
Cc1c(F)c(N2CCNC(C)C2)cc2c1c(=O)c(C(=O)O)cn2C1CC1 (stereo unspecified),Potency,[1],inactive
same,Potency,[3],inactive
same,Potency,[4],inactive
same,Potency,[5],inactive
same,Potency,[6],inactive
same,Potency,[16],inactive
same,Potency,[7],inactive
same,Potency,[8],inactive
same,Potency,[9],inactive
same,Potency,[10],inactive
same,Potency,[11],inactive
same,Potency,[12],inactive
same,Potency,[13],inactive
same,Potency,[14],inactive
same,Potency,[15],inactive
CCc1cccc(CC)c1NC(=O)CN(CC(=O)O)CC(=O)O,Potency,[1],inactive
same,Potency,[2],inactive
same,Potency,[3],inactive
same,Potency,[17],inactive
same,"fluorescence, relative to Rose Bengal",[4],0.215% [at 18.6 µM]
same,"fluorescence, % of fluorescein control",[5],-0.0501% [at 18.6 µM]
same,"fluorescence, % of triamterene",[6],-0.194% [at 18.6 µM]
same,"fluorescence, % of fluorescent control",[16],-0.732% [at 18.6 µM]
same,"fluorescence, % of fluorescein",[18],0.0114% [at 18.6 µM]
same,"fluorescence, % of fluorescent control",[7],0.0332% [at 18.6 µM]
same,activity change,[8],"0.0655% [at 18.6 µM, active compounds read high]"
same,"fluorescence, % of fluorescent control",[9],0.184% [at 18.6 µM]
same,"fluorescence, % of Rose Bengal",[10],-0.249% [at 18.6 µM]
same,"fluorescence, % of fluorescent control",[11],-0.0593% [at 18.6 µM]
same,"fluorescence, % of fluorescein control",[12],0.0075% [at 18.6 µM]
same,"fluorescence, % of fluorescent control",[13],0.148% [at 18.6 µM]
same,Potency,[14],inactive
same,Potency,[15],inactive
COc1cccc2c1C(=O)c1c(O)c3c(c(O)c1C2=O)C[C@@](O)(C(C)=O)C[C@@H]3O[C@H]1C[C@H](N)[C@H](O)[C@H](C)O1,Potency,[2],9.44 µM (active) and 30.8 µM (active)
same,Potency,[3],inactive
same,Potency,[17],1.5 µM (active) and 4.35 µM (active)
same,Potency,[6],inactive
same,Potency,[16],inactive
same,Potency,[18],inactive
same,Potency,[7],inactive
same,Potency,[8],inactive
same,Potency,[9],inactive
same,Potency,[10],inactive
same,Potency,[11],inactive
same,Potency,[12],inactive
same,Potency,[13],inactive
same,Potency,[14],3.01 µM [inconclusive] (active) and 49.3 µM [inconclusive] (active)
Cc1c(C)c2c(c(C)c1O)CC[C@@](C)(CCC[C@H](C)CCC[C@H](C)CCCC(C)C)O2,Potency,[1],inactive
same,Potency,[2],inactive
same,Potency,[3],inactive
same,Potency,[17],inactive
same,Potency,[4],inactive
same,Potency,[5],inactive
same,Potency,[6],inactive
same,Potency,[18],inactive
same,Potency,[7],inactive
same,Potency,[8],inactive
same,Potency,[9],inactive
same,Potency,[10],inactive
same,Potency,[12],inactive
same,Potency,[13],inactive
same,Potency,[14],inactive
CCC(C)[O-].CCC(C)[O-].CCOC(=O)/C=C(/C)[O-].[Al+3],Potency,[2],inactive
same,Potency,[3],inactive
same,Potency,[17],inactive
same,Potency,[4],inactive
same,Potency,[5],inactive
same,Potency,[6],inactive
same,Potency,[16],inactive
same,Potency,[7],inactive
same,Potency,[8],inactive
same,Potency,[9],inactive
same,Potency,[10],inactive
same,Potency,[11],inactive
same,Potency,[12],inactive
same,Potency,[13],inactive
Cc1c(C)c2c(c(C)c1OC(=O)c1cccnc1)CC[C@@](C)(CCC[C@H](C)CCC[C@H](C)CCCC(C)C)O2,Potency,[1],inactive
same,Potency,[2],inactive
same,Potency,[3],inactive
same,Potency,[4],inactive
same,Potency,[6],inactive
same,Potency,[16],inactive
same,Potency,[7],inactive
same,Potency,[8],inactive
same,Potency,[9],inactive
same,Potency,[10],inactive
same,Potency,[12],inactive
same,Potency,[13],inactive
CC[C@H](C)COC(=O)/C=C/c1ccc(N=Cc2ccc(OC)cc2)cc1,Potency,[1],inactive
same,Potency,[2],inactive
same,Potency,[17],30.6 µM (active)
same,Potency,[5],inactive
same,Potency,[6],inactive
same,Potency,[16],inactive
same,Potency,[18],inactive
same,Potency,[7],inactive
same,Potency,[8],inactive
same,Potency,[9],inactive
same,Potency,[10],inactive
same,Potency,[11],inactive
same,Potency,[12],inactive
same,Potency,[13],inactive
same,Potency,[14],inactive
same,Potency,[15],inactive
O=C1NC(=O)[C@@H]2CC=CC[C@H]12,Potency,[1],inactive
same,Potency,[2],inactive
same,Potency,[3],inactive
same,Potency,[17],inactive
same,Potency,[4],inactive
same,Potency,[5],inactive
same,Potency,[6],inactive
same,Potency,[16],inactive
same,Potency,[18],inactive
same,Potency,[7],inactive
same,Potency,[8],inactive
same,Potency,[9],inactive
same,Potency,[10],inactive
same,Potency,[12],inactive
same,Potency,[13],inactive
same,Potency,[14],inactive
same,Potency,[15],inactive
Cc1c(C)c([N+](=O)[O-])c(C(C)(C)C)c([N+](=O)[O-])c1C,Potency,[1],inactive
same,Potency,[2],inactive
same,Potency,[17],30.6 µM (active)
same,Potency,[4],inactive
same,Potency,[5],inactive
same,Potency,[6],inactive
same,Potency,[16],inactive
same,Potency,[18],inactive
same,Potency,[7],inactive
same,Potency,[8],inactive
same,Potency,[9],inactive
same,Potency,[10],inactive
same,Potency,[11],inactive
same,Potency,[12],inactive
same,Potency,[13],inactive
